Screens: PubChem BioAssay, several laboratories
In the library only some 0.71% were active in any assay of this set; here they are far more common.
Mac1 fbg enh: CD11b/CD18-fibrinogen binding enhancement; K562 CD11b/CD18 adhesion to fibrinogen, ATPlite luminescence; activation, % at 10 µM; actives 0.07% (n = 93,000); AID 1499;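 active = 10 µM primary screen giving 50% or more activity, confirmed by 40% or more on retest at that dose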
Target sequence (P05107 whole entry, looked up, other chains not shown): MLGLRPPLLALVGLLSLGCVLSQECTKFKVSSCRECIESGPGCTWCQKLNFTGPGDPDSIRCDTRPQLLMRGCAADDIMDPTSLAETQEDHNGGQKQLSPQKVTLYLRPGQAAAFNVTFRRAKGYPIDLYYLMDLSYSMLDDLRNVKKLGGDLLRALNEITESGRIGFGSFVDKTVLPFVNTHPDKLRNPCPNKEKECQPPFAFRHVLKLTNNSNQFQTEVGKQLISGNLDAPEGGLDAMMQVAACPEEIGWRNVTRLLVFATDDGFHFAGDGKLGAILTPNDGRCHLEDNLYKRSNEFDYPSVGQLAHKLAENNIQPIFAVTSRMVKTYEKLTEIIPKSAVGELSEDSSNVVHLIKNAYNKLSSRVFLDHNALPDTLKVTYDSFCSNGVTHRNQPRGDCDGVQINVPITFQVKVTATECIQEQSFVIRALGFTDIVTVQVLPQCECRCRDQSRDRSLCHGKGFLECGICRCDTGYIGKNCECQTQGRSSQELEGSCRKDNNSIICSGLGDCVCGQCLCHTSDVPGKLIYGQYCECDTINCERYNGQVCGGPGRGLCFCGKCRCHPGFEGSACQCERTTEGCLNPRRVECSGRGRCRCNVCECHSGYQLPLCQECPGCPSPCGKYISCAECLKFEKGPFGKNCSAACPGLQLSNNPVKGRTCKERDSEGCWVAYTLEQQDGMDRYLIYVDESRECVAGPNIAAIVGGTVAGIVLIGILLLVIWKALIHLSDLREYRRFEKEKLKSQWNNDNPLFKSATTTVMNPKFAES
sdo1 growth: restores growth of sdo1-depleted yeast; z-score at 10 µM; S. cerevisiae sdo1-depleted JHY4D growth rescue, OD600 30 h; active compounds read high; pdr5 snq2 efflux-pump mutant strain; actives 0.21% (n = 140,000);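 active = z-score above 3 at both the 24 hr and the 30 hr optical density reads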
CD11b adhes inh: inhibitors of human CD11b/CD18 binding to fibrinogen; K562 CD11b/CD18 adhesion to fibrinogen, ATPlite luminescence; Mn2+ added to activate the integrin; P05107+P11215; actives 0.54% (n = 93,000); inhibition, % at 10 µM; AID 1497;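 active = primary inhibition of 50% or more at 10 µM, then 40% or more on retest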
Phagocyt inh: blocks phagocytosis by macrophages. actives 0.07% (n = 110,000). J774A.1 macrophage IgG-bead phagocytosis, imaging. inhibition, % at 5 µM;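 active = inhibition above the mean of the plate negative controls plus 5 SD, cut at about 13% in these data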;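 note: phagocytic index as fraction of beads internalized from green versus red external bead signal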
Each line names hits and unclear results; the compound was inactive in the other large screens; [ ] = another dose, or the depositor's remark.

Cc1ccccc1-c1noc(-c2ccc(O)cc2)n1	CD11b adhes inh 73.6
CCCCn1c(NC(=O)c2ccccc2Cl)c(C#N)c2nc3ccccc3nc21	CD11b adhes inh 106
Cn1c(=O)c2c(nc(NC3CCCCC3)n2CC(O)COc2ccccc2)n(C)c1=O (centres undefined)	none
Cc1ccc(C)c(S(=O)(=O)Nc2ccccc2C(=O)Nc2ccccc2N2CCOCC2)c1	CD11b adhes inh 50
C=CCNC(=O)c1onc(CSc2ccc(F)cc2)c1C(=O)NCCOC	CD11b adhes inh 59.9
COc1ccccc1NS(=O)(=O)c1ccc(N/N=C/c2c(C)nn(-c3ccccc3)c2N2CCCC2)c([N+](=O)[O-])c1	none (no result: Mac1 fbg enh, CD11b adhes inh)
Cc1sc2ncnc(N3CCCCC3)c2c1C	none
O=C1c2ccccc2S(=O)(=O)N1CC1CC(c2ccccc2)=NO1 (centres undefined)	none
CCOC(=O)c1oc2ccccc2c1NC(=O)c1cccc(OC)c1	none
CCCCn1c(NC(=O)CC)c(C#N)c2nc3ccccc3nc21	none
Clc1ccc(CN2CCN(c3ncnc4scc(-c5cccs5)c34)CC2)cc1	none
CC(=O)Nc1ccccc1OCC(=O)c1cc(C)n(Cc2cccs2)c1C	CD11b adhes inh 102.2
Clc1ccc(OCCN2CCN(c3ncnc4sccc34)CC2)cc1	CD11b adhes inh 99.3
Nc1cc(-c2cccc([N+](=O)[O-])c2)[nH]n1	none
O=C(NN=C1CCCCCC1)C(=O)Nc1cccc(Br)c1	none (no result: Mac1 fbg enh, CD11b adhes inh)
O=C(NNC1=C(C(=O)C(F)(F)F)CCC1)c1ccc(Br)cc1	CD11b adhes inh 97.3 (no result: Phagocyt inh)
COc1cccc(S(=O)(=O)Nc2cccnc2)c1	none
Cc1cc(NCCCn2ccnc2)n2nc(C)c(-c3ccccc3)c2n1	none (no result: Phagocyt inh)
O=C(CSc1nnc(-c2ccncc2)o1)Oc1ccccc1	none
CC(Sc1nnc(NC2CCCCC2)s1)C(=O)Nc1ccc2c(c1)C(=O)c1ccccc1C2=O (centres undefined)	none (no result: Mac1 fbg enh, CD11b adhes inh, Phagocyt inh)
COc1cc(C)c(Cl)cc1S(=O)(=O)NCc1ccncc1	CD11b adhes inh 84
O=C(Nc1ccccc1N1CCOCC1)c1ccccc1NS(=O)(=O)c1ccc(F)c(F)c1	CD11b adhes inh 75
Cc1nc(NCc2ccco2)c2c(C)c(C)sc2n1	CD11b adhes inh 83
CCN(CC)S(=O)(=O)c1cc([N+](=O)[O-])ccc1NNC(=O)Nc1ccc(Cl)c(Cl)c1	CD11b adhes inh 99.1
CCCn1c(CN2CCN(c3cccc(Cl)c3)CC2)nc2c1c(=O)n(C)c(=O)n2C	CD11b adhes inh 91
Cc1ccc(C(=O)NC(=S)NCC2CCCO2)cc1Br (centres undefined)	none (no result: Mac1 fbg enh, CD11b adhes inh)
COc1ccc(C2=NOC(CN3C(=O)c4ccccc4S3(=O)=O)C2)cc1 (centres undefined)	Phagocyt inh 38
S=C(NC1CCCCC1)N(CCc1ccccc1)CCc1ccccc1	Phagocyt inh 71[artifact]
O=c1c2c(nc3cc(-c4ccc(F)cc4)[nH]n13)CCC2	none (no result: Mac1 fbg enh, CD11b adhes inh)
O=C(CN1CCC(c2nc3ccccc3s2)CC1)NCc1cccs1	CD11b adhes inh 100
Fc1ccc(NC(=S)N2N=CCC2c2ccccc2)cc1 (centres undefined)	none
N#C/C(=C\c1ccc(N2CCCC2)c([N+](=O)[O-])c1)c1nc2ccccc2[nH]1	Mac1 fbg enh 113
O=C(COC(=O)C1=COCCO1)NCCCc1ccccc1	none
Cc1ccc(S(=O)(=O)N(C#N)c2nc(C)cc(C)n2)cc1	none
C#CC(=O)N(c1cccc(OC)c1)C(C(=O)NC1CCCC1)c1cccs1 (centres undefined)	Phagocyt inh 47
CCOC(=O)Oc1ccc2c(=O)c(Oc3cccc(C)c3)coc2c1	none (no result: Mac1 fbg enh, CD11b adhes inh, Phagocyt inh)
CCC(C(=O)c1ccccc1)N(C(=O)c1ccccc1Cl)N1C(=O)C2C3C=CC(C3)C2C1=O (centres undefined)	none (no result: Mac1 fbg enh, CD11b adhes inh, Phagocyt inh)
CC(C)(C)c1cc(S(=O)(=O)CCc2ccccn2)cc(C(C)(C)C)c1F	Phagocyt inh 153.3
NS(=O)(=O)c1ccc(CCNc2ncnc3sccc23)cc1	none
Cc1cccc(N2CCN(C(=O)C(C)n3nc(C)n4c(cc5occc54)c3=O)CC2)c1C (centres undefined)	none
Cc1cc(NCCCn2ccnc2)n2ncc(-c3ccccc3)c2n1	CD11b adhes inh 50
O=C(c1c(O)c2ccccc2oc1=O)C1CCCCC1	none
Cc1nn(Cc2ccccc2Cl)c(C)c1C(=O)Nc1nnc(C2CC2)s1	Mac1 fbg enh 54
Cc1cccc(Oc2coc3cc(OC(=O)c4cc5ccccc5oc4=O)ccc3c2=O)c1	Mac1 fbg enh 53 (no result: Phagocyt inh)
Clc1ccc(OCCSCc2nc3ccccc3[nH]2)cc1	CD11b adhes inh 76
CC1(NC(=S)N(CCO)CCO)CCS(=O)(=O)C1 (centres undefined)	none (no result: Mac1 fbg enh, CD11b adhes inh)
CC1CCC(NC(=O)c2ccc(/C=C3\Oc4ccccc4N(C)C3=O)cc2)CC1 (centres undefined)	none
O=C(CCC1CCCC1)c1c(O)c2ccccc2oc1=O	CD11b adhes inh 88
Cc1ccc(NC(=O)c2ccc3c(c2)OCCO3)cc1S(=O)(=O)Nc1cccc(Cl)c1	none
N#Cc1c(NC(=O)c2ccccc2Cl)n(Cc2ccccc2)c2nc3ccccc3nc12	CD11b adhes inh 100
O=C(O)[C@H](CO)Nc1ncnc2sc3c(c12)CCC3	none (no result: Mac1 fbg enh, CD11b adhes inh, Phagocyt inh)
Brc1ccc2[nH]c3c(N4CCc5ccccc5C4)ncnc3c2c1	CD11b adhes inh 75
Cc1ccc(OCCN2CCN(c3ncnc4sc(C)c(C)c34)CC2)cc1	CD11b adhes inh 97.2
COCc1cc(C)nc(N2CCN(Cc3ccccc3)CC2)c1C#N	CD11b adhes inh 52.3
CC1CCN(CC(O)COc2cccc(F)c2)CC1 (centres undefined)	CD11b adhes inh 87
Cc1nc2sccn2c1-c1csc(NCc2ccccc2)n1	CD11b adhes inh 109 (no result: Phagocyt inh)
CC1CCCCN1c1ncnc2ccccc12 (centres undefined)	CD11b adhes inh 69.4
CC1(C)CC(=O)C=C(NCCN2CCN(C(=O)Nc3ccccc3)CC2)C1	none
O=C(NCc1ccc2c(c1)OCO2)c1nnc(Cc2ccc(Cl)cc2)o1	none (no result: Mac1 fbg enh, CD11b adhes inh, Phagocyt inh)
O=C(CSc1nnnn1-c1ccccc1)Nc1nsc(-c2ccccc2)n1	none
CO[C@@H]1O[C@@H]2COC(c3ccccc3)O[C@@H]2[C@@H](OC)[C@@H]1O (some centres undefined)	none (no result: Mac1 fbg enh, CD11b adhes inh, Phagocyt inh)
Cc1ccccc1-c1cc(C(=O)Nc2sc(C(=O)OC(C)C)c(C)c2C#N)c2ccccc2n1	CD11b adhes inh 95
CC1CC(C)CN(CCCNC(=O)Cc2c(C(=O)O)n(C)c3ccccc23)C1 (centres undefined)	none
Clc1ccc(CSc2nnc(CNc3cccc(Cl)c3)o2)cc1	none (no result: Phagocyt inh)
Cc1ccc(-c2nc(-c3ccccn3)no2)cc1Cl	CD11b adhes inh 70.6
[O-][n+]1c2c(c3c4non(O)c4ccc31)CCCC2	CD11b adhes inh 96
COc1cccc(C2CC(=O)Nc3cc(OC)c(OC)c(OC)c32)c1OC (centres undefined)	Phagocyt inh 44[artifact]
CCCOC(=O)Cn1c(=O)c2cc3c(=O)n(CC(=O)OCCC)c(=O)c3cc2c1=O	none
O=S(=O)(Nc1ncnc2sc3c(c12)CCC3)c1ccc(Cl)s1	CD11b adhes inh 86.8
O=C(CSc1nnc(-c2cccnc2)o1)Oc1ccccc1	Phagocyt inh 26[artifact]
COc1ccc(-c2nnn(Cc3nc(N)nc(N4CCOCC4)n3)n2)cc1OC	none (no result: Mac1 fbg enh, CD11b adhes inh, Phagocyt inh)
